Laboratory results reported in PubChem BioAssay (Tox21).
Results filed as inconclusive are left out. Activity calls are given as the source filed them. Unless noted, calls come from the whole dose curve; as a rule, active = well fitted curve in the direction sought with a large enough effect in the repeat runs; inconclusive = weak or mixed curves; inactive = no such curve, though single readings can be large; an effect the other way counts as inactive or inconclusive.

Experiments:
[1] = qHTS assay to identify small molecule antagonists of the estrogen related receptor (ERR) signaling pathway - cell viability counter screen (AID 1224818); note: series mostly up to about 46 µM
Summary of the method: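 ERR cells, 2,000 per well, compound added after 6 h and incubated 17.5 h at 37 C. Viability read by CellTiter-Fluor fluorescence after a further 30 min at 37 C.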

[2] = qHTS assay to identify small molecule antagonists of the estrogen related receptor (ERR) signaling pathway (AID 1224819;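 note: luminescence from an ERR-driven luciferase reporter measured with One-Glo reagent; series mostly up to about 46 µM; nearly all actives have a fitted effect of over 50% in size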)
Summary of the method: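 ERR reporter cell line (NTP) plated at 2,000 cells/well, settled 6 h at 37C/5% CO2, then exposed to LOPAC compounds for 18 h at 37C. One-Glo luciferase luminescence read after 30 min at room temperature.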

[3] = qHTS assay to identify small molecule agonists of the estrogen related receptor (ERR) signaling pathway (AID 1224820)
Summary of the method: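 Quantitative HTS of the LOPAC library used NTP ERR reporter cells treated 18 h at 37 C. Signal is luminescence after One-Glo addition and a 30 min room-temperature incubation.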

[4] = test system: estrogen-related receptor alpha (ERRalpha) with PGC-1alpha coactivator, human; assay: qHTS assay to identify small molecule antagonists of the estrogen related receptor signaling pathway with the pleiotropic PPARgamma coactivator (PGC) (AID 1224821; calls by dose curve;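 note: series mostly up to about 46 µM; lower luminescence signal means antagonism of PGC/ERR signalling; nearly all actives have a fitted effect of over 50% in size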)
Summary of the method: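 Quantitative HTS for antagonism: PGC/ERR cells received compounds after 6 h attachment and were incubated 18 h at 37 C, with luminescence (One-Glo) as the endpoint.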

[5] = qHTS assay to identify small molecule antagonists of the estrogen related receptor signaling pathway with the pleiotropic PPARgamma coactivator (PGC) cell viability counter screen (AID 1224822; note: series mostly up to about 46 µM)
Summary of the method: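 PGC/ERR cells rested 6 h, then compound-treated 17.5 h at 37 C. CellTiter-Fluor added for 30 min at 37 C, viability measured by fluorescence intensity.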

[6] = qHTS assay to identify small molecule agonists of the estrogen related receptor signaling pathway with the pleiotropic PPARgamma coactivator (PGC) (AID 1224823)
Summary of the method: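 Cell-based luciferase assay in the NTP-supplied PGC/ERR line, 2,000 cells/well; 18 h compound exposure at 37 C, luminescence after One-Glo.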

[7] = qHTS assay for small molecule agonists of the p53 signaling pathway (AID 651631; calls by dose curve; note: nearly all actives have a fitted effect of over 15% in size)
Summary of the method: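 Beta-lactamase reporter activity under p53 response elements was quantified in HCT-116 cells by FRET fluorescence, following 16 h incubation with test compounds at 37 °C and 2 h substrate development at room temperature.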

[8] = qHTS assay for small molecules that induce genotoxicity in human embryonic kidney cells expressing luciferase-tagged ATAD5 (AID 651632); note: nearly all actives have a fitted effect of over 15% in size
Summary of the method: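 HEK293T cells carrying luciferase-tagged ATAD5 were given compound or DMSO vehicle and incubated 16 hr at 37C, 5% CO2. Luciferase activity was read after 30 min at room temperature with Amplite; a rise signals genotoxic stress.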

[9] = qHTS assay for small molecules that induce genotoxicity in human embryonic kidney cells expressing luciferase-tagged ATAD5 - cell viability (AID 651634; calls by dose curve; note: nearly all actives have a fitted effect of over 25% in size)
Summary of the method: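 HEK293T cells carrying luciferase-tagged ATAD5, 2,000 cells/well, exposed to compound for 15.5 hr at 37C. Viability read as live-cell protease activity by CellTiter-Fluor fluorescence after 30 min at 37C.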

[10] = qHTS assay for small molecule disruptors of the mitochondrial membrane potential - cell viability (AID 720634; calls by dose curve;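 note: human HepG2 liver cancer cells; series mostly up to about 83 µM; nearly all actives have a fitted effect of over 20% in size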)
Summary of the method: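 HepG2 cells, 2,000 per well, attached overnight, then treated 1 hr at 37 C, 5% CO2. Viability read as ATP by CellTiter-Glo luminescence after 30 min at room temperature. Read in the same wells as the m-MPI membrane-potential dye assay.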

[11] = qHTS assay for small molecule disruptors of the mitochondrial membrane potential (AID 720635)
Summary of the method: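 HepG2 cells (2,000/well) attached overnight at 37C, then took compound for 1 hr at 37C, 5% CO2. Mito-MPS dye was added for 30 min; fluorescence was read at 490/535 nm (monomers) and 540/590 nm (aggregates).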

[12] = qHTS assay to test for compound auto fluorescence at 535 nm (green) in HepG2 cells (AID 720675)
[13] = qHTS assay to test for compound auto fluorescence at 590 nm (red) in HEK293 cells (AID 720679)
Summary of the method: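 Red autofluorescence, HEK293 cells: 2,000 cells/well; attach 4-5 hr 37C; add 23 nL cpd or DMSO; incubate o/n 37C 5% CO2; read Ex540/Em590; Rose Bengal sodium reference.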

[14] = qHTS assay to test for compound auto fluorescence at 535 nm (green) in HEK293 cells (AID 720680)
[15] = qHTS assay to test for compound auto fluorescence at 460 nm (blue) in HEK293 cell free culture (AID 720681)
Summary of the method: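 Test compounds were pinned into cell-free culture medium (DMEM with 10% FBS) and fluorescence was read directly at Ex/Em 405/460 nm. Signals were expressed as fluorescence equivalents of triamterene, with DMSO vehicle as control.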

[16] = qHTS assay to test for compound auto fluorescence at 535 nm (green) in HEK293 cell free culture (AID 720682)
Summary of the method: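 Each library compound, or DMSO control, is added by pintool to medium alone, comprising DMEM and 10% FBS. Emission at 535 nm following 485 nm excitation is quantified against fluorescein.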

[17] = qHTS assay to test for compound auto fluorescence at 590 nm (red) in HEK293 cell free culture (AID 720683)
Summary of the method: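 Tox21 10K library compounds were pinned into cell-free DMEM with 10% FBS and fluorescence was read at excitation 540 nm. Activity is expressed as Rose Bengal sodium equivalency.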

[18] = qHTS assay to test for compound auto fluorescence at 590 nm (red) in HepG2 cell free culture (AID 720684)
Summary of the method: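 Red fluorescence (540 nm excitation, 590 nm emission) was measured after compound transfer into cell-free MEM supplemented with 10% FBS. Values are equivalencies against Rose Bengal sodium.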

[19] = qHTS assay to test for compound auto fluorescence at 460 nm (blue) in HepG2 cell free culture (AID 720685)
Summary of the method: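 Compound (23 nL) or DMSO pinned into cell-free MEM with 10% FBS; blue fluorescence read at 405/460 nm excitation/emission, expressed as auto-fluorescence equivalency to triamterene.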

[20] = qHTS assay to test for compound auto fluorescence at 535 nm (green) in HepG2 cell free culture (AID 720686)
[21] = qHTS assay to test for compound auto fluorescence at 460 nm (blue) in HepG2 cells (AID 720687)
Summary of the method: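 Cells (2,000/well in MEM with 10% FBS) attached overnight at 37 C, then were exposed to compound or DMSO for 1 hr at 37 C, 5% CO2. Fluorescence read at Ex/Em 405/460 nm, expressed as triamterene-equivalent signal.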

[22] = qHTS assay to identify small molecule antagonists of the glucocorticoid receptor (GR) signaling pathway - cell viability counter screen (AID 720693); note: nearly all actives have a fitted effect of over 55% in size
[23] = qHTS assay for identifying genotoxic compounds that show differential cytotoxicity against isogenic chicken DT40 cell lines with known DNA damage response pathways - Rad54/Ku70 mutant cell line (AID 743015); note: nearly all actives have a fitted effect of over 60% in size
[24] = qHTS assay to identify small molecule antagonists of the androgen receptor (AR) signaling pathway - cell viability counter screen (AID 743033; note: nearly all actives have a fitted effect of over 45% in size)
[25] = qHTS assay to identify small molecule antagonists of the androgen receptor (AR) signaling pathway using the MDA cell line - cell viability counter screen (AID 743041; note: nearly all actives have a fitted effect of over 45% in size)
Summary of the method: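 MDA-kb2 AR-luc human breast carcinoma cells (MMTV-luciferase, AR/GR responsive) were treated with compounds plus R1881 agonist for 16 h at 37 °C. Viability was read as CellTiter-Fluor fluorescence in the same wells as the reporter assay.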

[26] = qHTS assay to identify small molecule antagonists of the thyroid receptor (TR) signaling pathway - cell viability counter screen (AID 743064); note: nearly all actives have a fitted effect of over 50% in size
Summary of the method: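 CellTiter-Fluor readout, 30 min at 37 °C/5% CO2, following 23.5 h incubation of GH3.TRE-Luc cells with test compound and 1 nM T3 (final).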

[27] = qHTS assay to identify small molecule antagonists of the thyroid receptor (TR) signaling pathway (AID 743065); note: series mostly up to about 70 µM; nearly all actives have a fitted effect of over 55% in size
Summary of the method: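 GH3.TRE-Luc rat pituitary cells carrying two TR response elements driving luciferase were plated for 4 h, given compound plus 1 nM T3 (final), and incubated 23.5 h at 37 C. ONE-Glo luminescence measured reporter inhibition; CellTiter-Fluor fluorescence tracked cytotoxicity.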

[28] = test system: thyroid hormone receptor (rat, GH3 cells); assay: qHTS assay to identify small molecule agonists of the thyroid receptor (TR) signaling pathway (AID 743066; calls by dose curve)
[29] = molecular target: Estrogen receptor (Homo sapiens) (UniProt P03372); assay: qHTS assay to identify small molecule antagonists of the estrogen receptor alpha (ER-alpha) signaling pathway (AID 743069; active = well fitted curve in the direction sought with a large enough effect in the signal ratio in the repeat runs, not every such curve was filed as active; the % refers to the signal ratio)
Summary of the method: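 HEK293 cells stably carrying an ER-alpha-UAS-bla beta-lactamase reporter were pre-cultured overnight in 2% charcoal-stripped FBS medium. Test compounds in DMSO were added together with 17beta-estradiol for 18 hr at 37C. Read-out was fluorescence after 2 hr with LiveBLAzer B/G FRET substrate at room temperature.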

[30] = molecular target: Estrogen receptor (Homo sapiens) (UniProt P03372); assay: qHTS assay to identify small molecule agonists of the estrogen receptor alpha (ER-alpha) signaling pathway (AID 743075; calls by dose curve)
[31] = molecular target: Estrogen receptor (Homo sapiens) (UniProt P03372); assay: qHTS assay to identify small molecule agonists of the estrogen receptor alpha (ER-alpha) signaling pathway using the BG1 cell line (AID 743079); note: nearly all actives have a fitted effect of over 20% in size
[32] = qHTS assay to identify small molecule antagonists of the estrogen receptor alpha (ER-alpha) signaling pathway using the BG1 cell line (AID 743080; calls by dose curve;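 note: BG1 cells stimulated with 17beta-estradiol alongside compound; series mostly up to about 70 µM; nearly all actives have a fitted effect of over 25% in size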)
Summary of the method: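 Readout is ONE-Glo luminescence, taken 30 min at room temperature after reagent addition, preceded by a CellTiter-Fluor viability read; BG1-Luc-4E2 cells had received compound and 17beta-estradiol for 21.5 h at 37 C.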

[33] = qHTS assay to identify small molecule antagonists of the estrogen receptor alpha (ER-alpha) signaling pathway using the BG1 cell line - cell viability counter screen (AID 743081);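 note: compound given together with 17beta-estradiol as the ER stimulus; series mostly up to about 70 µM; nearly all actives have a fitted effect of over 45% in size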
[34] = molecular target: Aromatase (Homo sapiens) (UniProt P11511); assay: qHTS assay to identify aromatase inhibitors (AID 743083); note: series mostly up to about 70 µM; nearly all actives have a fitted effect of over 55% in size
[35] = qHTS assay to identify aromatase inhibitors - cell viability counter screen (AID 743084);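 note: cells stimulated with testosterone during compound exposure; nearly all actives have a fitted effect of over 55% in size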
[36] = molecular target: Aryl hydrocarbon receptor (Homo sapiens) (UniProt P35869); assay: qHTS assay to identify small molecule that activate the aryl hydrocarbon receptor (AhR) signaling pathway (AID 743085);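 note: HG2L7.5c1 human HepG2 liver cells with stably integrated DRE-driven firefly reporter; series mostly up to about 70 µM; nearly all actives have a fitted effect of over 15% in size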
Summary of the method: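 Stably transfected human liver carcinoma cells (HG2L7.5c1; 20 DRE-firefly luciferase) were incubated 5 h, dosed, and kept 24 h at 37C. Agonism was scored from increased luciferase luminescence.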

[37] = qHTS assay to identify small molecule that activate the aryl hydrocarbon receptor (AhR) signaling pathway - cell viability counter screen (AID 743086);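 note: HepG2 liver cells carrying the AhR DRE luciferase reporter; series mostly up to about 70 µM; nearly all actives have a fitted effect of over 45% in size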
Summary of the method: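 HepG2-AhR-luc (HG2L7.5c1) cells, 4000/well, were preincubated 5 h at 37C, exposed to compound in qHTS format for 24 hr at 37C, then given CellTiter-Fluor for 30 min; viability was read as fluorescence in the reporter wells.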

[38] = molecular target: Peroxisome proliferator-activated receptor gamma (Homo sapiens) (UniProt P37231); assay: qHTS assay to identify small molecule agonists of the peroxisome proliferator-activated receptor gamma (PPARg) signaling pathway (AID 743094; active = well fitted activation curve with a large enough effect in the signal ratio in the repeat runs, not every such curve was filed as active; the % refers to the signal ratio)
Summary of the method: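 GeneBLAzer PPARg UAS-bla HEK293H cells were plated, rested 5 h, then exposed to compounds for 17 h at 37C. Beta-lactamase activity was read by LiveBLAzer B/G FRET substrate fluorescence after 1 h at room temperature.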

[39] = qHTS assay to identify small molecule phospholipidosis (PLD) inducers (AID 1259344; active = well fitted curve in the direction sought with a large enough effect; an effect the other way counts as inactive or inconclusive)
Summary of the method: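 HepG2 cells on collagen I, attached 4 h at 37 C, were co-treated with compound and LipidTOX Red dye for 24 h at 37 C, then fixed with paraformaldehyde plus Hoechst 33342 and imaged by high-content microscopy for phospholipid accumulation.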

Measured: Potency

Estrogen receptor (Homo sapiens), sequence (P03372 whole entry, looked up): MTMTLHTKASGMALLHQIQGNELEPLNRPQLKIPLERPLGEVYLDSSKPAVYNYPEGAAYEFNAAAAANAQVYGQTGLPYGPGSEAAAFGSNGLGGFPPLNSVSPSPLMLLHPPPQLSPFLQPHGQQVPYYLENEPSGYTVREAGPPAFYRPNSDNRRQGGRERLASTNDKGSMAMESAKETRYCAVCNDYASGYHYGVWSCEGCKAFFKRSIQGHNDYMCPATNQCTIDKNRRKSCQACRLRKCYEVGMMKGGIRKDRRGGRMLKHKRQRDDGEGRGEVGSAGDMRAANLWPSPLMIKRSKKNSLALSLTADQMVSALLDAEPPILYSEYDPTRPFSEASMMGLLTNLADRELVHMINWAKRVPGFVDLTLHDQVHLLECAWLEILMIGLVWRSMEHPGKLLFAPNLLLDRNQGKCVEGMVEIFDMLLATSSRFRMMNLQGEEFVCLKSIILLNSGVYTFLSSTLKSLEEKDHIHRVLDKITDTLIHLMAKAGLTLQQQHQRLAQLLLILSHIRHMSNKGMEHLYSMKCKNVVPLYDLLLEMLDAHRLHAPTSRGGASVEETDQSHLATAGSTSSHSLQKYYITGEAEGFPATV
Aromatase (Homo sapiens), sequence (P11511 whole entry, looked up): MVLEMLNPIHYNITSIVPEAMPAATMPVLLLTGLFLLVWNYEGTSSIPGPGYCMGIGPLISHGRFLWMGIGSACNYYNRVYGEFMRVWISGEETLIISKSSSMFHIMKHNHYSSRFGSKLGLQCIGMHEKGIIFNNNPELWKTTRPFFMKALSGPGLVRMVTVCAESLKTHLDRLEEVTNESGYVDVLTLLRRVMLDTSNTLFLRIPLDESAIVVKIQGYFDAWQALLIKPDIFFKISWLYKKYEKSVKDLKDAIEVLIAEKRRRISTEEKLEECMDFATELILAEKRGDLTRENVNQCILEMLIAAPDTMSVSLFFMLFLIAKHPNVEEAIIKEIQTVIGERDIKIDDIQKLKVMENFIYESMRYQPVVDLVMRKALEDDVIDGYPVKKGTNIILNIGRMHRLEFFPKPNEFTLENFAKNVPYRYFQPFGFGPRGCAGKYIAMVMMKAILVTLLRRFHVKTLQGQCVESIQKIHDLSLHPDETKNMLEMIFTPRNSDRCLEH
Peroxisome proliferator-activated receptor gamma (Homo sapiens), sequence (P37231 whole entry, looked up): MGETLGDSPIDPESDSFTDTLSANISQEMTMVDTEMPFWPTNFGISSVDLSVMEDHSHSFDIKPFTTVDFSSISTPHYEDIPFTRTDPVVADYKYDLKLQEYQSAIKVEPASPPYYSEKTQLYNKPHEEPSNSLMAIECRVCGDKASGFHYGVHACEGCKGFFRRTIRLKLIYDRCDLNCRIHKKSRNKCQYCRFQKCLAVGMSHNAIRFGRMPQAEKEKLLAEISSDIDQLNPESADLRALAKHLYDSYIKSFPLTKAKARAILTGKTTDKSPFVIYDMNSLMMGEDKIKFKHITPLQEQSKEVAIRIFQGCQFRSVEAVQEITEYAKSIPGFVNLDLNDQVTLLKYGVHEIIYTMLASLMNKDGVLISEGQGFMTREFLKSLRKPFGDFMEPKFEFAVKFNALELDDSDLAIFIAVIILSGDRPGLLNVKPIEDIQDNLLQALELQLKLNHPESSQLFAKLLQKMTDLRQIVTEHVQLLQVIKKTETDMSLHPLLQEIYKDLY
Aryl hydrocarbon receptor (Homo sapiens), sequence (P35869 whole entry, looked up): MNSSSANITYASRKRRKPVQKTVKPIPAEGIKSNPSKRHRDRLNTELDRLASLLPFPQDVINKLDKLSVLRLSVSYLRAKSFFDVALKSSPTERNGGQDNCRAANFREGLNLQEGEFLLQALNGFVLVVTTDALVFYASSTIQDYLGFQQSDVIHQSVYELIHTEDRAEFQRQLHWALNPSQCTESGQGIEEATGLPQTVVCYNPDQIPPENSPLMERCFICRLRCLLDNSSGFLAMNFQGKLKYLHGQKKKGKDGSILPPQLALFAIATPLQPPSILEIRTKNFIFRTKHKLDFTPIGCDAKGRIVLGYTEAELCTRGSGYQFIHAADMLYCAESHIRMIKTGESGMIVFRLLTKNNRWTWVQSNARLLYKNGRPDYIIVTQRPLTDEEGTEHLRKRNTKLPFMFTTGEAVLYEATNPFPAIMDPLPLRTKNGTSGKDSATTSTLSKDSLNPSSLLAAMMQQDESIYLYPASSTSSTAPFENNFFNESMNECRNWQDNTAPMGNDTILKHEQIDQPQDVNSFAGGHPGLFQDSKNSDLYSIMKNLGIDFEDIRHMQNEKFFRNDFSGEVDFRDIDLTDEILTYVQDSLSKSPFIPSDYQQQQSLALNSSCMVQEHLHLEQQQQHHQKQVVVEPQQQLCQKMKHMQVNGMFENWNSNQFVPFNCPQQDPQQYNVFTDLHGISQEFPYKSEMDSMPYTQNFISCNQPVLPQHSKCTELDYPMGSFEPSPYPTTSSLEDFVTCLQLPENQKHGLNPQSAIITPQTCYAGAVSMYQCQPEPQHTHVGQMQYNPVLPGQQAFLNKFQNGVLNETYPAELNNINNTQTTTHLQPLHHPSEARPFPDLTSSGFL

COc1ccc2c(c1O)-c1cccc3c1[C@@H](C2)N(C)CC3
inactive: [1] | [2] | [3] | [4] | [5] | [6]

NC(C(=O)O)c1cc(=O)[nH]o1 (stereo not given)
inactive: [1] | [2] | [3] | [4] | [5] | [6]

CC(Cc1ccc(OCC(=O)O)cc1)NCC(O)c1cccc(Cl)c1 (stereo not given)
inactive: [1] | [2] | [3] | [4] | [5] | [6]

CCCN1CCC[C@@H](c2cccc(O)c2)C1
inactive: [1] | [2] | [3] | [4] | [5] | [6]

CP(=O)(O)C1=CCNCC1
inactive: [1] | [2] | [3] | [4] | [5] | [6]

NC(N)=Nc1ccc2[nH]c3c(c2c1)C[C@@]1(O)[C@H]2Cc4ccc(O)c5c4[C@@]1(CCN2CC1CC1)[C@H]3O5
inactive: [1] | [2] | [3] | [4] | [6]

NC(CP(=O)(O)O)C(=O)O (stereo not given)
inactive: [1] | [2] | [3] | [4] | [5] | [6]

NC1CCc2cc(O)c(O)cc2C1 (stereo not given)
inactive: [1] | [2] | [3] | [4] | [6]

O=P(O)(O)C(Cl)(Cl)P(=O)(O)O
inactive: all assays above
